# Test results published in the supplement of paper PMC4466140.
# Molecular target: AgAbp1
# Experiment: SPOT peptide array binding signal intensity (averaged, normalized) (arbitrary units (background-subtracted, floor 0; scale differs between SH3 domains)); higher = stronger binding of the SH3 domain to the peptide
# Protocol: (§1)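 GST-tagged SH3 domains from S. cerevisiae (Sc), A. gossypii (Ag), C. albicans (Ca) and S. pombe (Sp) were incubated at 10 ug/ml overnight at 4 C on cellulose SPOT membranes carrying 292 synthetic 15-mer peptides mined from the S. cerevisiae proteome (cysteines replaced by serines). Binding was detected with anti-GST antibody, HRP secondary and chemiluminescence, quantified with Genespotter, and reported as normalized spot intensities averaged over biological replicates.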
row,Binder,SPOT peptide array binding signal intensity
1,QQNRPLPQLPNRNNR,30

# Molecular target: AgBbc1
# Experiment: as above
# Protocol: as §1
row,Binder,SPOT peptide array binding signal intensity
1,QQNRPLPQLPNRNNR,585

# Molecular target: AgBem1-D1
# Experiment: as above
# Protocol: as §1
row,Binder,SPOT peptide array binding signal intensity
1,QQNRPLPQLPNRNNR,98.5

# Molecular target: AgBzz1-D1
# Experiment: as above
# Protocol: as §1
row,Binder,SPOT peptide array binding signal intensity
1,QQNRPLPQLPNRNNR,73

# Molecular target: AgBzz1-D2
# Experiment: as above
# Protocol: as §1
row,Binder,SPOT peptide array binding signal intensity
1,QQNRPLPQLPNRNNR,80

# Molecular target: AgCyk3
# Experiment: as above
# Protocol: as §1
row,Binder,SPOT peptide array binding signal intensity
1,QQNRPLPQLPNRNNR,102

# Molecular target: AgFus1
# Experiment: as above
# Protocol: as §1
row,Binder,SPOT peptide array binding signal intensity
1,QQNRPLPQLPNRNNR,17

# Molecular target: AgHof1
# Experiment: as above
# Protocol: as §1
row,Binder,SPOT peptide array binding signal intensity
1,QQNRPLPQLPNRNNR,938

# Molecular target: AgHse1
# Experiment: as above
# Protocol: as §1
row,Binder,SPOT peptide array binding signal intensity
1,QQNRPLPQLPNRNNR,29

# Molecular target: AgLsb1
# Experiment: as above
# Protocol: as §1
row,Binder,SPOT peptide array binding signal intensity
1,QQNRPLPQLPNRNNR,148

# Molecular target: AgLsb4
# Experiment: as above
# Protocol: as §1
row,Binder,SPOT peptide array binding signal intensity
1,QQNRPLPQLPNRNNR,1970

# Molecular target: AgMyo5
# Experiment: as above
# Protocol: as §1
row,Binder,SPOT peptide array binding signal intensity
1,QQNRPLPQLPNRNNR,≤ 0

# Molecular target: AgNbp2
# Experiment: as above
# Protocol: as §1
row,Binder,SPOT peptide array binding signal intensity
1,QQNRPLPQLPNRNNR,0.5

# Molecular target: AgRvs167
# Experiment: as above
# Protocol: as §1
row,Binder,SPOT peptide array binding signal intensity
1,QQNRPLPQLPNRNNR,797

# Molecular target: AgSho1
# Experiment: as above
# Protocol: as §1
row,Binder,SPOT peptide array binding signal intensity
1,QQNRPLPQLPNRNNR,2750

# Molecular target: AgSla1-D1-D2
# Experiment: as above
# Protocol: as §1
row,Binder,SPOT peptide array binding signal intensity
1,QQNRPLPQLPNRNNR,1

# Molecular target: AgSla1-D3
# Experiment: as above
# Protocol: as §1
row,Binder,SPOT peptide array binding signal intensity
1,QQNRPLPQLPNRNNR,≤ 0

# Molecular target: CaAbp1-D1
# Experiment: as above
# Protocol: as §1
row,Binder,SPOT peptide array binding signal intensity
1,QQNRPLPQLPNRNNR,32

# Molecular target: CaAbp1-D2
# Experiment: as above
# Protocol: as §1
row,Binder,SPOT peptide array binding signal intensity
1,QQNRPLPQLPNRNNR,6

# Molecular target: CaBbc1
# Experiment: as above
# Protocol: as §1
row,Binder,SPOT peptide array binding signal intensity
1,QQNRPLPQLPNRNNR,1000

# Molecular target: CaBem1-D1
# Experiment: as above
# Protocol: as §1
row,Binder,SPOT peptide array binding signal intensity
1,QQNRPLPQLPNRNNR,26.5

# Molecular target: CaBzz1-D1
# Experiment: as above
# Protocol: as §1
row,Binder,SPOT peptide array binding signal intensity
1,QQNRPLPQLPNRNNR,132

# Molecular target: CaBzz1-D2
# Experiment: as above
# Protocol: as §1
row,Binder,SPOT peptide array binding signal intensity
1,QQNRPLPQLPNRNNR,90.5

# Molecular target: CaCyk3
# Experiment: as above
# Protocol: as §1
row,Binder,SPOT peptide array binding signal intensity
1,QQNRPLPQLPNRNNR,35

# Molecular target: CaFus1
# Experiment: as above
# Protocol: as §1
row,Binder,SPOT peptide array binding signal intensity
1,QQNRPLPQLPNRNNR,74

# Molecular target: CaHof1
# Experiment: as above
# Protocol: as §1
row,Binder,SPOT peptide array binding signal intensity
1,QQNRPLPQLPNRNNR,17

# Molecular target: CaHse1
# Experiment: as above
# Protocol: as §1
row,Binder,SPOT peptide array binding signal intensity
1,QQNRPLPQLPNRNNR,49.2

# Molecular target: CaLsb1
# Experiment: as above
# Protocol: as §1
row,Binder,SPOT peptide array binding signal intensity
1,QQNRPLPQLPNRNNR,1.5

# Molecular target: CaLsb4
# Experiment: as above
# Protocol: as §1
row,Binder,SPOT peptide array binding signal intensity
1,QQNRPLPQLPNRNNR,4700

# Molecular target: CaMyo5
# Experiment: as above
# Protocol: as §1
row,Binder,SPOT peptide array binding signal intensity
1,QQNRPLPQLPNRNNR,4

# Molecular target: CaNbp2
# Experiment: as above
# Protocol: as §1
row,Binder,SPOT peptide array binding signal intensity
1,QQNRPLPQLPNRNNR,100

# Molecular target: CaRvs167
# Experiment: as above
# Protocol: as §1
row,Binder,SPOT peptide array binding signal intensity
1,QQNRPLPQLPNRNNR,1040

# Molecular target: CaRvs167-3
# Experiment: as above
# Protocol: as §1
row,Binder,SPOT peptide array binding signal intensity
1,QQNRPLPQLPNRNNR,1.75

# Molecular target: CaSho1
# Experiment: as above
# Protocol: as §1
row,Binder,SPOT peptide array binding signal intensity
1,QQNRPLPQLPNRNNR,658

# Molecular target: CaSla1-D1-D2
# Experiment: as above
# Protocol: as §1
row,Binder,SPOT peptide array binding signal intensity
1,QQNRPLPQLPNRNNR,738

# Molecular target: CaSla1-D3
# Experiment: as above
# Protocol: as §1
row,Binder,SPOT peptide array binding signal intensity
1,QQNRPLPQLPNRNNR,3.25

# Molecular target: ScAbp1
# Experiment: as above
# Protocol: as §1
row,Binder,SPOT peptide array binding signal intensity
1,QQNRPLPQLPNRNNR,62

# Molecular target: ScBbc1
# Experiment: as above
# Protocol: as §1
row,Binder,SPOT peptide array binding signal intensity
1,QQNRPLPQLPNRNNR,65

# Molecular target: ScBem1-D1
# Experiment: as above
# Protocol: as §1
row,Binder,SPOT peptide array binding signal intensity
1,QQNRPLPQLPNRNNR,9

# Molecular target: ScBzz1-D1
# Experiment: as above
# Protocol: as §1
row,Binder,SPOT peptide array binding signal intensity
1,QQNRPLPQLPNRNNR,25

# Molecular target: ScBzz1-D2
# Experiment: as above
# Protocol: as §1
row,Binder,SPOT peptide array binding signal intensity
1,QQNRPLPQLPNRNNR,21

# Molecular target: ScCyk3
# Experiment: as above
# Protocol: as §1
row,Binder,SPOT peptide array binding signal intensity
1,QQNRPLPQLPNRNNR,4

# Molecular target: ScFus1
# Experiment: as above
# Protocol: as §1
row,Binder,SPOT peptide array binding signal intensity
1,QQNRPLPQLPNRNNR,22

# Molecular target: ScHof1
# Experiment: as above
# Protocol: as §1
row,Binder,SPOT peptide array binding signal intensity
1,QQNRPLPQLPNRNNR,70.2

# Molecular target: ScHse1
# Experiment: as above
# Protocol: as §1
row,Binder,SPOT peptide array binding signal intensity
1,QQNRPLPQLPNRNNR,≤ 0

# Molecular target: ScLsb1
# Experiment: as above
# Protocol: as §1
row,Binder,SPOT peptide array binding signal intensity
1,QQNRPLPQLPNRNNR,95

# Molecular target: ScLsb2
# Experiment: as above
# Protocol: as §1
row,Binder,SPOT peptide array binding signal intensity
1,QQNRPLPQLPNRNNR,36.5

# Molecular target: ScLsb3
# Experiment: as above
# Protocol: as §1
row,Binder,SPOT peptide array binding signal intensity
1,QQNRPLPQLPNRNNR,6550

# Molecular target: ScLsb4
# Experiment: as above
# Protocol: as §1
row,Binder,SPOT peptide array binding signal intensity
1,QQNRPLPQLPNRNNR,1180

# Molecular target: ScMyo3
# Experiment: as above
# Protocol: as §1
row,Binder,SPOT peptide array binding signal intensity
1,QQNRPLPQLPNRNNR,≤ 0

# Molecular target: ScMyo5
# Experiment: as above
# Protocol: as §1
row,Binder,SPOT peptide array binding signal intensity
1,QQNRPLPQLPNRNNR,≤ 0

# Molecular target: ScNbp2
# Experiment: as above
# Protocol: as §1
row,Binder,SPOT peptide array binding signal intensity
1,QQNRPLPQLPNRNNR,23

# Molecular target: ScPex13
# Experiment: as above
# Protocol: as §1
row,Binder,SPOT peptide array binding signal intensity
1,QQNRPLPQLPNRNNR,1010

# Molecular target: ScRvs167
# Experiment: as above
# Protocol: as §1
row,Binder,SPOT peptide array binding signal intensity
1,QQNRPLPQLPNRNNR,1370

# Molecular target: ScSho1
# Experiment: as above
# Protocol: as §1
row,Binder,SPOT peptide array binding signal intensity
1,QQNRPLPQLPNRNNR,6410

# Molecular target: ScSla1-D1-D2
# Experiment: as above
# Protocol: as §1
row,Binder,SPOT peptide array binding signal intensity
1,QQNRPLPQLPNRNNR,383

# Molecular target: ScSla1-D3
# Experiment: as above
# Protocol: as §1
row,Binder,SPOT peptide array binding signal intensity
1,QQNRPLPQLPNRNNR,2

# Molecular target: SpAbp1-D1
# Experiment: as above
# Protocol: as §1
row,Binder,SPOT peptide array binding signal intensity
1,QQNRPLPQLPNRNNR,17

# Molecular target: SpBbc1
# Experiment: as above
# Protocol: as §1
row,Binder,SPOT peptide array binding signal intensity
1,QQNRPLPQLPNRNNR,28

# Molecular target: SpBzz1-D1
# Experiment: as above
# Protocol: as §1
row,Binder,SPOT peptide array binding signal intensity
1,QQNRPLPQLPNRNNR,450

# Molecular target: SpBzz1-D2
# Experiment: as above
# Protocol: as §1
row,Binder,SPOT peptide array binding signal intensity
1,QQNRPLPQLPNRNNR,1.5

# Molecular target: SpCyk3
# Experiment: as above
# Protocol: as §1
row,Binder,SPOT peptide array binding signal intensity
1,QQNRPLPQLPNRNNR,123

# Molecular target: SpHof1
# Experiment: as above
# Protocol: as §1
row,Binder,SPOT peptide array binding signal intensity
1,QQNRPLPQLPNRNNR,1520

# Molecular target: SpHof1-2
# Experiment: as above
# Protocol: as §1
row,Binder,SPOT peptide array binding signal intensity
1,QQNRPLPQLPNRNNR,1990

# Molecular target: SpHof1-3
# Experiment: as above
# Protocol: as §1
row,Binder,SPOT peptide array binding signal intensity
1,QQNRPLPQLPNRNNR,1170

# Molecular target: SpHse1
# Experiment: as above
# Protocol: as §1
row,Binder,SPOT peptide array binding signal intensity
1,QQNRPLPQLPNRNNR,14

# Molecular target: SpLsb1
# Experiment: as above
# Protocol: as §1
row,Binder,SPOT peptide array binding signal intensity
1,QQNRPLPQLPNRNNR,82.8

# Molecular target: SpLsb4
# Experiment: as above
# Protocol: as §1
row,Binder,SPOT peptide array binding signal intensity
1,QQNRPLPQLPNRNNR,6900

# Molecular target: SpMyo1
# Experiment: as above
# Protocol: as §1
row,Binder,SPOT peptide array binding signal intensity
1,QQNRPLPQLPNRNNR,45.8

# Molecular target: SpNbp2
# Experiment: as above
# Protocol: as §1
row,Binder,SPOT peptide array binding signal intensity
1,QQNRPLPQLPNRNNR,20

# Molecular target: SpPex13
# Experiment: as above
# Protocol: as §1
row,Binder,SPOT peptide array binding signal intensity
1,QQNRPLPQLPNRNNR,3.5

# Molecular target: SpRvs167
# Experiment: as above
# Protocol: as §1
row,Binder,SPOT peptide array binding signal intensity
1,QQNRPLPQLPNRNNR,2080

# Molecular target: SpSla1-D1-D2
# Experiment: as above
# Protocol: as §1
row,Binder,SPOT peptide array binding signal intensity
1,QQNRPLPQLPNRNNR,333

# Molecular target: SpSla1-D3
# Experiment: as above
# Protocol: as §1
row,Binder,SPOT peptide array binding signal intensity
1,QQNRPLPQLPNRNNR,7
